This note sets out measurements from ChEMBL document CHEMBL5606458, “ASAP - ZIKV NS2B-NS3 protease fluorescence single point” (2024).

Each structure is given as a SMILES string. Out of some 2,700 compounds screened, about 160 (5.9%) showed an effect of 50% or more. Many of the other results were omitted from the sample, so strong results are more common in it than they were.

By inhibition is commonly meant the change of the read-out against control, counted positive when it falls.

The target of this test is Nonstructural protein 3 (Zika virus) (UniProt A0A024AXB9).
Chain of Nonstructural protein 3 (Zika virus) (A0A024AXB9 as listed by the source): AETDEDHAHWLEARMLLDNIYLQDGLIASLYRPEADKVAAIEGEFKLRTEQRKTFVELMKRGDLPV

For `N#CC1(c2ccccc2)CCN(Cc2c[nH]c3ccccc23)CC1`, the inhibition stood at 32% (PRVABC59, Concentration 49.5 uM, Number of replicates 2.0, Standard deviation 0.4200874171769353 %); 34.4% (PRVABC59, Concentration 99.01 uM, Number of replicates 2.0, Standard deviation 0.32673315924966934 %); 32.8% (PRVABC59, Concentration 198.0 uM, Number of replicates 2.0, Standard deviation 0.06482927085509294 %).
`FC(F)(F)c1ccccc1C1CCN(Cc2c[nH]c3ccccc23)CC1`: the inhibition stood at 33% (PRVABC59, Concentration 49.5 uM, Number of replicates 2.0, Standard deviation 0.039004379485921774 %); 38.2% (PRVABC59, Concentration 99.01 uM, Number of replicates 2.0, Standard deviation 0.833177783151486 %); 41.8% (PRVABC59, Concentration 198.0 uM, Number of replicates 2.0, Standard deviation 1.0547312903060968 %).
For the compound `c1cc(C2CCN(Cc3c[nH]c4ccccc34)CC2)c2ccncc2c1`, the inhibition was found to be 65.6% (PRVABC59, Concentration 49.5 uM, Number of replicates 2.0, Standard deviation 0.9049501572428696 %); 80.3% (PRVABC59, Concentration 99.01 uM, Number of replicates 2.0, Standard deviation 0.6350269036884285 %); 90% (PRVABC59, Concentration 198.0 uM, Number of replicates 2.0, Standard deviation 0.1685064720944352 %).
For the compound `c1ccc2c(CN3CCC(c4cscn4)CC3)c[nH]c2c1`, the inhibition was 65.8% (PRVABC59, Concentration 49.5 uM, Number of replicates 2.0, Standard deviation 0.07712401232790286 %); 79.9% (PRVABC59, Concentration 99.01 uM, Number of replicates 2.0, Standard deviation 0.031176529605690447 %); 89.2% (PRVABC59, Concentration 198.0 uM, Number of replicates 2.0, Standard deviation 0.07383858119278165 %).
For `C#CCn1ccnc(N2CC[C@H](CO)C2)c1=O`, the inhibition (PRVABC59, Concentration 49.5 uM, Number of replicates 2.0, Standard deviation 1.0450300973032534 %) was 12.1%; the inhibition (PRVABC59, Concentration 99.01 uM, Number of replicates 2.0, Standard deviation 3.6329706761941627 %) was 19.8%; the inhibition (PRVABC59, Concentration 198.0 uM, Number of replicates 2.0, Standard deviation 1.3173095282768474 %) turned out to be 33.5%.
Consider `CCCC[C@@H](NC(=O)OC(C)(C)C)C(=O)N[C@@H](C(=O)NCc1ccc(CN)cc1)c1ccc(OCc2ccccc2)cc1`, for which the inhibition by setting is: (PRVABC59, Concentration 49.5 uM, Number of replicates 2.0, Standard deviation 0.1534981479270999 %) 98.5%; (PRVABC59, Concentration 99.01 uM, Number of replicates 2.0, Standard deviation 0.024832248793042588 %) 99.6%; (PRVABC59, Concentration 198.0 uM, Number of replicates 2.0, Standard deviation 0.14898809796164614 %) 99%.
In the case of `CCCC[C@H](NC(=O)OC(C)(C)C)C(=O)N[C@H](C(=O)NCc1ccc(C(N)=O)cc1)c1ccc(OCc2ccccc2)cc1`, the inhibition is -3.29% (PRVABC59, Concentration 49.5 uM, Number of replicates 2.0, Standard deviation 0.2512152790248196 %); 4.53% (PRVABC59, Concentration 99.01 uM, Number of replicates 2.0, Standard deviation 1.1330320426444238 %); 69.4% (PRVABC59, Concentration 198.0 uM, Number of replicates 2.0, Standard deviation 0.18969183837952716 %).
As for `CCn1ccnc(N2CC[C@H](c3cccnc3)C2)c1=O`, the inhibition runs as follows: (PRVABC59, Concentration 49.5 uM, Number of replicates 2.0, Standard deviation 0.6295639977718405 %) 11.1%; (PRVABC59, Concentration 99.01 uM, Number of replicates 2.0, Standard deviation 0.9611868657983497 %) 17.2%; (PRVABC59, Concentration 198.0 uM, Number of replicates 2.0, Standard deviation 2.077820749798943 %) 29.9%.
With `O[C@@H]1CNC[C@H]1c1c[nH]c2ccccc12`, the inhibition is, setting by setting: (PRVABC59, Concentration 49.5 uM, Number of replicates 2.0, Standard deviation 0.0908773719339778 %) 4.36%; (PRVABC59, Concentration 99.01 uM, Number of replicates 2.0, Standard deviation 0.868383551474818 %) 12%; (PRVABC59, Concentration 198.0 uM, Number of replicates 2.0, Standard deviation 1.0703330421004655 %) 25.3%.
Turning to `CCn1ccnc(N2CC[C@H](C#N)C2)c1=O`, the inhibition amounted to 9.92% (PRVABC59, Concentration 50.0 uM, Number of replicates 1.0); 15.4% (PRVABC59, Concentration 100.0 uM, Number of replicates 2.0, Standard deviation 3.4431722905816002 %); 26.6% (PRVABC59, Concentration 200.0 uM, Number of replicates 3.0, Standard deviation 5.353488841443075 %).
Turning to `CCn1ccnc(N2CC[C@@H](CC#N)C2)c1=O`, the inhibition reads like this: (PRVABC59, Concentration 49.5 uM, Number of replicates 2.0, Standard deviation 4.2825905047110036 %) 7.54%; (PRVABC59, Concentration 99.01 uM, Number of replicates 2.0, Standard deviation 3.0053265516656906 %) 14.9%; (PRVABC59, Concentration 198.0 uM, Number of replicates 2.0, Standard deviation 1.5959318913639373 %) 26%.
In the case of `CCn1ccnc(N(C)[C@@H](CO)Cc2c[nH]c3ccccc23)c1=O`, the inhibition (PRVABC59, Concentration 49.5 uM, Number of replicates 2.0, Standard deviation 1.5047267855359387 %) was found to be 5.63%; the inhibition (PRVABC59, Concentration 99.01 uM, Number of replicates 2.0, Standard deviation 0.8040526249565179 %) was found to be 13%; the inhibition (PRVABC59, Concentration 198.0 uM, Number of replicates 2.0, Standard deviation 1.5605190977207197 %) came out at 25.3%.
Consider `O[C@@H]1CN(Cc2c[nH]c3ccccc23)CC[C@@H]1c1ccccc1`, for which the inhibition was determined as 52.4% (PRVABC59, Concentration 49.5 uM, Number of replicates 2.0, Standard deviation 0.3811882362248968 %); 68% (PRVABC59, Concentration 99.01 uM, Number of replicates 2.0, Standard deviation 0.3137721603955992 %); 78.3% (PRVABC59, Concentration 198.0 uM, Number of replicates 2.0, Standard deviation 0.1218792449994391 %).
`c1cc(CN2CCC(c3c[nH]c4ncccc34)CC2)c2[nH]ccc2c1`: the inhibition came out at 22.9% (PRVABC59, Concentration 49.5 uM, Number of replicates 2.0, Standard deviation 0.810920201040277 %); 30.1% (PRVABC59, Concentration 99.01 uM, Number of replicates 2.0, Standard deviation 0.8653267248460199 %); 32% (PRVABC59, Concentration 198.0 uM, Number of replicates 2.0, Standard deviation 1.207313671508752 %).
For the compound `N#C[C@H]1CCCN(Cc2c[nH]c3ccccc23)C1`, the inhibition is 3.62% (PRVABC59, Concentration 49.5 uM, Number of replicates 2.0, Standard deviation 3.0443309311516127 %); 5.66% (PRVABC59, Concentration 99.01 uM, Number of replicates 2.0, Standard deviation 5.606340240027709 %); 8.81% (PRVABC59, Concentration 198.0 uM, Number of replicates 2.0, Standard deviation 2.4427254668079588 %).
As to `c1ccc2c(CN3CCC(c4c[nH]c5cccnc45)CC3)c[nH]c2c1`, the inhibition (PRVABC59, Concentration 49.5 uM, Number of replicates 2.0, Standard deviation 1.80837898184189 %) came to 63.8%; the inhibition (PRVABC59, Concentration 99.01 uM, Number of replicates 2.0, Standard deviation 1.3316731742493602 %) stood at 74.9%; the inhibition (PRVABC59, Concentration 198.0 uM, Number of replicates 2.0, Standard deviation 0.976733320927472 %) stood at 81.5%.
As for `C[C@@H](CO)N1CC[C@H](c2c[nH]c3ccccc23)C1`, the inhibition reads like this: (PRVABC59, Concentration 49.5 uM, Number of replicates 2.0, Standard deviation 2.959092091051968 %) -1.43%; (PRVABC59, Concentration 99.01 uM, Number of replicates 2.0, Standard deviation 1.9403190167556676 %) 0.816%; (PRVABC59, Concentration 198.0 uM, Number of replicates 2.0, Standard deviation 2.4285693519175138 %) 5.47%.
Regarding `O[C@H]1CCCN(Cc2c[nH]c3ccccc23)C1`, the inhibition (PRVABC59, Concentration 49.5 uM, Number of replicates 2.0, Standard deviation 18.69396289412785 %) is 21%; the inhibition (PRVABC59, Concentration 99.01 uM, Number of replicates 2.0, Standard deviation 0.9286103864725214 %) worked out at 13.9%; the inhibition (PRVABC59, Concentration 198.0 uM, Number of replicates 2.0, Standard deviation 2.4132961769541357 %) stood at 24.7%.
Take `C[C@@H](Cc1c[nH]c2ccccc12)N1CC[C@H](n2ncc3ccccc32)C1`: the inhibition reads like this: (PRVABC59, Concentration 49.5 uM, Number of replicates 2.0, Standard deviation 0.39220306220212786 %) 9.38%; (PRVABC59, Concentration 99.01 uM, Number of replicates 2.0, Standard deviation 0.9766631885715499 %) 10.3%; (PRVABC59, Concentration 198.0 uM, Number of replicates 2.0, Standard deviation 1.7687599327172854 %) 8.18%.
Take `c1ccc2c(CN3CCC(c4c[nH]c5ncccc45)CC3)c[nH]c2c1`: the inhibition reads like this: (PRVABC59, Concentration 49.5 uM, Number of replicates 2.0, Standard deviation 1.5803867849339672 %) 58.2%; (PRVABC59, Concentration 99.01 uM, Number of replicates 2.0, Standard deviation 1.538935865185685 %) 72.5%; (PRVABC59, Concentration 198.0 uM, Number of replicates 2.0, Standard deviation 1.43011742277759 %) 82.3%.
